# Laboratory results taken from PMC4081100, “A DNA-binding-site landscape and regulatory network analysis for NAC transcription factors in Arabidopsis thaliana”.
# Experiments:
# Assay in all cases: universal protein binding microarray (PBM); transcription factors of Arabidopsis thaliana; high values mean tight binding
# [1] = target: GST-NTL6(1-168) (Arabidopsis thaliana, UniProt Q9SCK6 1-168); settings: protein: recombinant; tags: GST; chain copies: 2; dsDNA, one strand shown
# In short: (§1)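 Binding is expressed as the normalised enrichment score (E-score). Proteins carrying a GST tag, whether NAC-domain, full-length or DNA-binding-domain forms, were induced in cells, and zinc acetate was added for zinc-finger proteins. After purification on glutathione–Sepharose 4B and quantification by A280 or anti-GST western blot, each was applied in duplicate at 200 to 500 nM final to custom all-10-mer Agilent 4 × 180K arrays made double-stranded by primer extension. Gapped and ungapped 8-mers were scored.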
# [2] = target: T1, GST-ANAC019 NAC domain (Arabidopsis thaliana, UniProt Q9C932 14-162); settings: protein: recombinant; tags: GST; chain copies: 2; dsDNA, one strand shown
# T1 sequence: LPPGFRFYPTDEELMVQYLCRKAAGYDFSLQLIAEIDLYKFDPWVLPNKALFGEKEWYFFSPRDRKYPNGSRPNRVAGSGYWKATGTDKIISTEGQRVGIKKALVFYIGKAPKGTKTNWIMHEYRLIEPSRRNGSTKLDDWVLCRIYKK
# In short: as §1
# [3] = target: T2, GST-NTL8 NAC domain (Arabidopsis thaliana, UniProt Q9XIN7 14-156); settings: protein: recombinant; tags: GST; chain copies: 2; dsDNA, one strand shown
# T2 sequence: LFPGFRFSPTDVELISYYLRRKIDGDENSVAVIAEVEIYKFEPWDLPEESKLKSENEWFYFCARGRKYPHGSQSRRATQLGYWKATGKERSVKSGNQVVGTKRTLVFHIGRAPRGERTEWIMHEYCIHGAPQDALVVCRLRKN
# In short: as §1
# [4] = target: T3, GST-VND7 NAC domain (Arabidopsis thaliana, UniProt Q9C8W9 9-158); settings: protein: recombinant; tags: GST; chain copies: 2; dsDNA, one strand shown
# T3 sequence: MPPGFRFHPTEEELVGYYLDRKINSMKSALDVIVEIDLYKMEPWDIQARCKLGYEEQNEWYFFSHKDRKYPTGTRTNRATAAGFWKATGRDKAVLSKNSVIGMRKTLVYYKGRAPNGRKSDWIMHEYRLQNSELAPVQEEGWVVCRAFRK
# In short: as §1
# [5] = target: T4, GST-ATAF1 NAC domain (Arabidopsis thaliana, UniProt Q39013 7-158); settings: protein: recombinant; tags: GST; chain copies: 2; dsDNA, one strand shown
# T4 sequence: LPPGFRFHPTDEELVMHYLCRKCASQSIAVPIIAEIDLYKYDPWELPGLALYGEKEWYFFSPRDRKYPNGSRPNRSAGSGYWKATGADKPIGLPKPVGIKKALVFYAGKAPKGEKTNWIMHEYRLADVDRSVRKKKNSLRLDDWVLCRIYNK
# In short: as §1
# [6] = target: GST-WRKY1(266-371) (Arabidopsis thaliana, UniProt Q9SI37 266-371); settings: protein: recombinant; tags: GST; dsDNA, one strand shown
# Chain of GST-WRKY1(266-371) (Q9SI37 266-371): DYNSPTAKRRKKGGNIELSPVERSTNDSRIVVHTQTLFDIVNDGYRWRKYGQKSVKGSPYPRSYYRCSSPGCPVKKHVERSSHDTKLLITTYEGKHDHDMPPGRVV
# In short: as §1
# [7] = target: T5, GST-ANAC092(1-176) (Arabidopsis thaliana, UniProt Q9FKA0 1-176); settings: protein: recombinant; tags: GST; chain copies: 2; dsDNA, one strand shown
# T5 sequence: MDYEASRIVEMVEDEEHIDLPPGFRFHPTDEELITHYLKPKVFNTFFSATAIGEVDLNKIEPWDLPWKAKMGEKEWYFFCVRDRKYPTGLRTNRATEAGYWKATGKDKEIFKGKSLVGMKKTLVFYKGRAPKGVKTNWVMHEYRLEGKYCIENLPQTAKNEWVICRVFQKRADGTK
# In short: as §1
# [8] = target: T6, GST-ANAC055(1-171) (Arabidopsis thaliana, UniProt Q9LDY8 1-171); settings: protein: recombinant; tags: GST; chain copies: 2; dsDNA, one strand shown
# T6 sequence: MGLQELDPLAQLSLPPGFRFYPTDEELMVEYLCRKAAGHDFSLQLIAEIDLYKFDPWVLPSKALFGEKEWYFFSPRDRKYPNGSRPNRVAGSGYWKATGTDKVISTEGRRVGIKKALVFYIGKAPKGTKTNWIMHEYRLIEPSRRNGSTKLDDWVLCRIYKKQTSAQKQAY
# In short: as §1
# [9] = target: T7, GST-ANAC092(1-285) full length (Arabidopsis thaliana, UniProt Q9FKA0 1-285); settings: protein: recombinant; tags: GST; chain copies: 2; dsDNA, one strand shown
# T7 sequence: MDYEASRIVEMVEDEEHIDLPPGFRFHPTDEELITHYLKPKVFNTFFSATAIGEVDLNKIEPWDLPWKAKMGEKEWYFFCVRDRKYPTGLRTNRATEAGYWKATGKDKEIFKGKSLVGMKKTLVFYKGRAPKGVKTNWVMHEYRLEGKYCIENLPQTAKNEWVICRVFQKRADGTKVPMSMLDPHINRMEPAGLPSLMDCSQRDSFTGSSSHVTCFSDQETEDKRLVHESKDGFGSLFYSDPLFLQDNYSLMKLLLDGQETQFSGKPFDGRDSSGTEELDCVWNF
# In short: as §1
# [10] = target: T8, GST-NAP(1-166) (Arabidopsis thaliana, UniProt O49255 1-166); settings: protein: recombinant; tags: GST; chain copies: 2; dsDNA, one strand shown
# T8 sequence: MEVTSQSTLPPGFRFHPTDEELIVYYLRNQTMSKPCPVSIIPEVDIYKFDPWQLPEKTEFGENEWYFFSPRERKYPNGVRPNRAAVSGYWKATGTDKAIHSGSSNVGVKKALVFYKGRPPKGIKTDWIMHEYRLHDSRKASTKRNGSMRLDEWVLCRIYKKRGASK
# In short: as §1
# [11] = target: T9, GST-NST2(1-184) (Arabidopsis thaliana, UniProt Q9M274 1-184); settings: protein: recombinant; tags: GST; chain copies: 2; dsDNA, one strand shown
# T9 sequence: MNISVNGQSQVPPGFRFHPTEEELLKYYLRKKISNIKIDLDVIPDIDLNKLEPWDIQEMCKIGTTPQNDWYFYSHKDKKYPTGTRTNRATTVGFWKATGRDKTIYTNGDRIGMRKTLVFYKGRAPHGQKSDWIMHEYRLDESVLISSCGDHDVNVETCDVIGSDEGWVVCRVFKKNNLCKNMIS
# In short: as §1
# [12] = target: T10, GST-VND3 NAC domain (Arabidopsis thaliana, UniProt Q9FH59 12-162); settings: protein: recombinant; tags: GST; chain copies: 2; dsDNA, one strand shown
# T10 sequence: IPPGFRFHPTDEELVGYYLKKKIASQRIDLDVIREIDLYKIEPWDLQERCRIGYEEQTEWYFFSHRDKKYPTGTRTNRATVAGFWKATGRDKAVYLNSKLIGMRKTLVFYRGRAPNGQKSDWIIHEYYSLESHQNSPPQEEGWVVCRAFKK
# In short: as §1
# Chain of GST-NTL6(1-168) (Q9SCK6 1-168): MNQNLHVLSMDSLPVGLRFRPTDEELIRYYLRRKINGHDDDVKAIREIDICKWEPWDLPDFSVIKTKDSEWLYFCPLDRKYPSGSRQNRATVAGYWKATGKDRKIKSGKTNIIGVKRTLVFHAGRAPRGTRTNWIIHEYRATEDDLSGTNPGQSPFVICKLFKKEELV
sequence,measurement,setting,value
ATTCCCTC,binding signal,[1],0.115 E-score
same,binding signal,[2],0.0664 E-score
same,binding signal,[3],0.421 E-score
same,binding signal,[4],0.0536 E-score
GAAGTCAA,binding signal,[1],0.104 E-score
same,binding signal,[2],0.0675 E-score
same,binding signal,[5],0.0967 E-score
same,binding signal,[3],0.0673 E-score
same,binding signal,[4],0.0707 E-score
same,binding signal,[6],0.482 E-score
AGGAAACT,binding signal,[7],0.174 E-score
same,binding signal,[1],0.227 E-score
same,binding signal,[8],0.0635 E-score
same,binding signal,[5],0.0874 E-score
same,binding signal,[9],0.186 E-score
same,binding signal,[10],0.0881 E-score
same,binding signal,[11],0.125 E-score
same,binding signal,[3],0.426 E-score
same,binding signal,[4],0.131 E-score
CATTGACG,binding signal,[9],0.149 E-score
same,binding signal,[12],0.08 E-score
same,binding signal,[6],0.411 E-score
AGGTCGTC,binding signal,[6],0.416 E-score
AGGGTAAT,binding signal,[7],0.113 E-score
same,binding signal,[1],0.143 E-score
same,binding signal,[2],0.116 E-score
same,binding signal,[8],0.17 E-score
same,binding signal,[5],0.114 E-score
same,binding signal,[9],0.108 E-score
same,binding signal,[11],0.0716 E-score
same,binding signal,[3],0.441 E-score
same,binding signal,[12],0.121 E-score
AGTCAAAT,binding signal,[5],0.213 E-score
same,binding signal,[10],0.113 E-score
same,binding signal,[4],0.152 E-score
same,binding signal,[6],0.476 E-score
TAGGTCAA,binding signal,[8],0.077 E-score
same,binding signal,[5],0.145 E-score
same,binding signal,[12],0.0723 E-score
same,binding signal,[6],0.482 E-score
ATTAGTCA,binding signal,[8],0.0956 E-score
same,binding signal,[5],0.109 E-score
same,binding signal,[12],0.135 E-score
same,binding signal,[6],0.404 E-score
AGGTCAGA,binding signal,[1],0.0962 E-score
same,binding signal,[6],0.449 E-score
CTGGTCAA,binding signal,[7],0.0676 E-score
same,binding signal,[6],0.488 E-score
CAGTCAAG,binding signal,[7],0.051 E-score
same,binding signal,[9],0.063 E-score
same,binding signal,[3],0.0503 E-score
same,binding signal,[6],0.444 E-score
CTAAGTCA,binding signal,[1],0.146 E-score
same,binding signal,[6],0.413 E-score
GCATTGAC,binding signal,[7],0.0797 E-score
same,binding signal,[5],0.0849 E-score
same,binding signal,[11],0.0561 E-score
same,binding signal,[6],0.47 E-score
CAAGTCAA,binding signal,[7],0.0929 E-score
same,binding signal,[5],0.0933 E-score
same,binding signal,[9],0.234 E-score
same,binding signal,[6],0.486 E-score
ACTGGTCA,binding signal,[7],0.127 E-score
same,binding signal,[6],0.433 E-score
GGGTCAAA,binding signal,[7],0.0694 E-score
same,binding signal,[11],0.0921 E-score
same,binding signal,[6],0.48 E-score
GTCAATGA,binding signal,[1],0.0646 E-score
same,binding signal,[6],0.466 E-score
TGACCTAA,binding signal,[1],0.0566 E-score
same,binding signal,[6],0.419 E-score
ACTTGACC,binding signal,[7],0.0892 E-score
same,binding signal,[2],0.05 E-score
same,binding signal,[9],0.0507 E-score
same,binding signal,[11],0.11 E-score
same,binding signal,[3],0.0948 E-score
same,binding signal,[6],0.47 E-score
TGGGTCAA,binding signal,[7],0.156 E-score
same,binding signal,[9],0.159 E-score
same,binding signal,[3],0.0706 E-score
same,binding signal,[6],0.483 E-score
AGTCAAGG,binding signal,[7],0.104 E-score
same,binding signal,[2],0.0733 E-score
same,binding signal,[9],0.139 E-score
same,binding signal,[10],0.0507 E-score
same,binding signal,[11],0.0876 E-score
same,binding signal,[6],0.475 E-score
AGTCCACG,binding signal,[7],0.062 E-score
same,binding signal,[2],0.0759 E-score
same,binding signal,[6],0.438 E-score
AAAGTCAG,binding signal,[7],0.1 E-score
same,binding signal,[2],0.0919 E-score
same,binding signal,[5],0.0653 E-score
same,binding signal,[11],0.085 E-score
same,binding signal,[6],0.461 E-score
CCCTTGAC,binding signal,[7],0.0597 E-score
same,binding signal,[1],0.0561 E-score
same,binding signal,[2],0.0511 E-score
same,binding signal,[10],0.067 E-score
same,binding signal,[3],0.151 E-score
same,binding signal,[6],0.459 E-score
GGTCAACC,binding signal,[7],0.144 E-score
same,binding signal,[2],0.0527 E-score
same,binding signal,[5],0.0896 E-score
same,binding signal,[9],0.061 E-score
same,binding signal,[6],0.491 E-score
GGGTCAAC,binding signal,[7],0.0723 E-score
same,binding signal,[9],0.0889 E-score
same,binding signal,[6],0.493 E-score
AAAGGTCA,binding signal,[7],0.0939 E-score
same,binding signal,[8],0.106 E-score
same,binding signal,[5],0.137 E-score
same,binding signal,[9],0.0795 E-score
same,binding signal,[3],0.154 E-score
same,binding signal,[6],0.424 E-score
GCGAAGAC,binding signal,[1],0.12 E-score
same,binding signal,[2],0.0689 E-score
same,binding signal,[8],0.0506 E-score
same,binding signal,[10],0.0548 E-score
same,binding signal,[3],0.109 E-score
same,binding signal,[6],0.404 E-score
